Assay outcomes (PubChem BioAssay)
Hits are enriched below; roughly 19% of the tested compounds scored in any of these assays.
CHX counter – affects cycloheximide protein synthesis inhibition readout, counter-screen | 300,000 compounds, 12% hits | cell reporter, cycloheximide protein synthesis inhibition counterscreen | AID 2314 | max response, %; in the data active means max response mostly above about 13%, no sharp cut-off; inactive means mostly below about 14%; further: read at 38.3 µM for the half of the compounds with a filed dose; 0% is about no effect
Lassa entry inh – inhibitors of Lassa virus binding or cell entry | Lassa virus pseudotype entry inhibition, cell reporter | Potency, µM (highest dose often 37.9 µM), for inactives: top-dose activity change, negative = inhibition, usual class: inhibitors | 300,000 compounds, 1.2% hits; calls by dose curve; tested in HEK293 cells; further: potency means the concentration at half of the fitted maximal effect; on the % scale 0 is the no-effect control and ±100 the full control effect; nearly all actives have a fitted effect of over 50% in size
Marburg entry inh – inhibitors of Marburg virus binding or cell entry; AID 540276; Potency, µM (doses to about 37.8 µM), inactives show at the top dose activity change, negative = inhibition, actives largely listed as inhibitors; 300,000 compounds, 1.8% hits; Marburg virus pseudotyped entry inhibition, cell reporter; calls by dose curve; tested in HEK293 cells; further: potency means the concentration at half of the fitted maximal effect; on the % scale 0 is the no-effect control and ±100 the full control effect
Pf growth 96h – P. falciparum growth inhibition at 96 hour, primary screen for plastid delayed-death inhibitors; Potency, µM (series often up to 28.7 µM), inactives show at the highest dose activity change, negative = inhibition, actives largely listed as inhibitors; P. falciparum luciferase reporter growth, 96 h; 320,000 compounds, 6.9% hits; AID 504834; further: potency means the concentration at half of the fitted maximal effect; on the % scale 0 is the no-effect control and ±100 the full control effect
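Cell-based qHTS: luciferase-tagged P. falciparum in erythrocytes (2% hematocrit, 0.05% parasitemia final) incubated with compounds for 96 hours, 37 C, 5% CO2; luciferase detection reagent then added and luminescence measured.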
Pf growth 48h – inhibits P. falciparum growth in the first generation, 48 h; P. falciparum luciferase growth in erythrocytes, 48 h; Potency, µM (highest dose often 28.7 µM), inactives show at the highest dose activity change, negative = inhibition, usual class: inhibitors; 310,000 compounds, 5.9% hits; AID 504832; further: potency means the concentration at half of the fitted maximal effect; on the % scale 0 is the no-effect control and ±100 the full control effect
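Compounds are pin-transferred into medium, infected erythrocytes (2% hematocrit, 0.1% parasitemia final) are added, and plates sit one parasite generation at 37 C in 5% CO2. Detection reagent is then added and luminescence measured.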
Shiga toxin inh – Shiga toxin inhibition; Vero cells, Shiga toxin protein synthesis inhibition reporter; inhibition, % at 38.7 µM; 290,000 compounds, 9.2% hits; in the data active means inhibition mostly above about 28%, no sharp cut-off; inactive means mostly below about 43%; further: 0% is about no effect
* marks the source's active call; other numbers are inactive results; ! = a repeat was not active; [ ] = remark or other dose. Unless noted, the call rests on the fitted dose curve; in most records, active means well fitted inhibition curve with a large enough effect; inconclusive means small, poorly fitted or top-dose-only effect, or another doubt; inactive means no such curve, though single readings can be large or run the other way.

For O=C(OC(c1ccccc1)c1nccc2ccccc12)c1cccc([N+](=O)[O-])c1 (centres undefined) the results were CHX counter 32*, Lassa entry inh 10%, Marburg entry inh inconclusive, Pf growth 96h -52%, Pf growth 48h 2% and Shiga toxin inh 35.
For CCC(C)NC(=S)Nc1ccccc1 (centres undefined) the results were CHX counter 10, Lassa entry inh 1%[46.1 µM], Marburg entry inh -2%[46.1 µM], Pf growth 96h inconclusive, Pf growth 48h inconclusive and Shiga toxin inh -3.
`Cn1c(=O)oc2cc(NC(=O)CCl)ccc21` gave CHX counter -1, Pf growth 96h 6.6µM*, Pf growth 48h 5.2µM* and Shiga toxin inh -4.
`O=C(Nc1cccc(C(=O)O)c1)/C(=C\c1ccc2c(c1)OCO2)NC(=O)c1ccco1` gave CHX counter 1, Pf growth 96h 13%, Pf growth 48h 18% and Shiga toxin inh 3.
`O=C(NCc1ccco1)c1cc(-c2ccc(F)cc2)on1` gave CHX counter 59*, Lassa entry inh -14%, Marburg entry inh inconclusive, Pf growth 96h inconclusive, Pf growth 48h 49% and Shiga toxin inh 92*.
For CCOC(=O)c1ccc(N2C(=O)c3n[nH]c(-c4cccs4)c3C2c2ccc(CC)cc2)cc1 (centres undefined) the results were CHX counter 9, Lassa entry inh inconclusive, Marburg entry inh inconclusive and Shiga toxin inh -20.
O=c1c(Cl)c(NCc2ccccc2)cnn1C12CC3CC(CC(C3)C1)C2 was read as CHX counter 5, Lassa entry inh inconclusive, Marburg entry inh inconclusive, Pf growth 96h 10µM*, Pf growth 48h inconclusive and Shiga toxin inh 15.
Screening CC1(O)CC(c2ccc(Cl)cc2)=NN1C(=O)c1ccc(Cl)cc1 (centres undefined) returned CHX counter 2, Pf growth 96h 0% and Pf growth 48h inconclusive.
Screening O=C(Cc1ccc(Br)cc1)Nc1nc2ccccc2[nH]1 returned CHX counter 14*, Pf growth 96h 2%, Pf growth 48h inconclusive and Shiga toxin inh 22.
Screening CCN(CC)CCP(=O)(c1ccccc1)c1ccccc1 returned CHX counter -4, Lassa entry inh 5%, Marburg entry inh 12%, Pf growth 96h 14% and Shiga toxin inh -4.
O=C(CSCc1c(F)cccc1Cl)NNC(=S)NC1CCCCC1 was read as CHX counter -4, Lassa entry inh -2%, Marburg entry inh -1%, Pf growth 96h inconclusive, Pf growth 48h -14% and Shiga toxin inh 20.
For O=C(CCc1nc2ccccc2c(=O)[nH]1)Nc1cc(C(F)(F)F)ccc1N1CCOCC1 the results were Lassa entry inh -21%, Marburg entry inh -10%, Pf growth 96h -17% and Pf growth 48h -2%.
CCOC(=O)CN(C(=O)Cn1nnc(-c2ccc(OC)cc2)n1)C(C(=O)NC1CCCC1)c1ccc(F)cc1 (centres undefined) was read as CHX counter -3, Lassa entry inh -12%, Marburg entry inh -12%, Pf growth 96h 15µM*, Pf growth 48h 13µM* and Shiga toxin inh 8.
CCNc1nc2ccccc2[nH]1 was read as CHX counter 5, Lassa entry inh 10%, Marburg entry inh inconclusive, Pf growth 48h 18% and Shiga toxin inh -10.
`O=[N+]([O-])c1cc(S(=O)(=O)C(F)(F)F)ccc1Sc1nc2ccccc2[nH]1` gave CHX counter -1, Lassa entry inh inconclusive, Marburg entry inh inconclusive, Pf growth 48h 15µM* and Shiga toxin inh -22.
`COCCn1c(SCC(=O)Nc2ccc(S(=O)(=O)N(C)C)cc2)nc2ccccc21` gave CHX counter -2, Lassa entry inh inconclusive, Marburg entry inh inconclusive, Pf growth 96h 4.1µM* and Shiga toxin inh 35.
For COc1ccc([C@@H]2CC(=O)c3c(O)cc(O[C@@H]4O[C@H](CO)[C@@H](O)[C@H](O)[C@H]4O[C@@H]4O[C@@H](C)[C@H](O)[C@@H](O)[C@H]4O)cc3O2)cc1 the results were CHX counter -3 and Shiga toxin inh -6.
For CCCN(CC(=O)Nc1ccccc1OC)C(=O)CCCN1C(=O)c2ccccc2C1=O the results were Lassa entry inh -2%[46.1 µM], Marburg entry inh -11%, Pf growth 96h 33% and Pf growth 48h -2%.
Screening COc1ccc(Cn2nnnc2C(c2cccs2)N2CCN(c3ccc([N+](=O)[O-])cc3)CC2)cc1 (centres undefined) returned CHX counter -2, Lassa entry inh 1%, Marburg entry inh inconclusive, Pf growth 96h inconclusive, Pf growth 48h 10µM* and Shiga toxin inh -1.
`COc1cccc(CNC(=O)c2ccc(CNS(=O)(=O)c3ccc(C)cc3)cc2)c1` gave Lassa entry inh -32%[46.1 µM].
`COc1ccc(S(=O)(=O)N2CCC3(CC2)OCCN3S(=O)(=O)c2c(C)cc(C)cc2C)cc1` gave Lassa entry inh inconclusive, Marburg entry inh inconclusive, Pf growth 96h 0.83µM* and Pf growth 48h 1µM*.
Screening COc1ccccc1-n1cnc2cc(C(=O)NCc3ccco3)ccc21 returned CHX counter 11, Lassa entry inh 6%, Marburg entry inh -8%, Pf growth 96h 29%, Pf growth 48h inconclusive and Shiga toxin inh 18.
For CCc1nc2oc3cc(OC)ccc3c(=O)c2c(=O)n1Cc1ccco1 the results were CHX counter 8, Lassa entry inh -5%, Marburg entry inh 4%, Pf growth 96h inconclusive, Pf growth 48h 12µM* and Shiga toxin inh -8.
`CC(=O)c1cccc(NC(=O)CCS(=O)(=O)c2ccc3c(c2)n(C)c(=O)c(=O)n3C)c1` gave Lassa entry inh -3%[46.1 µM] and Marburg entry inh -4%[46.1 µM].
Screening O=C(Cc1ccccc1)NCC(=O)N1CCCCC1 returned CHX counter 21, Lassa entry inh 14%, Marburg entry inh inconclusive, Pf growth 96h inconclusive, Pf growth 48h 17% and Shiga toxin inh 2.
`COc1nc(C)ccc1-c1noc(-c2cccnc2)n1` gave CHX counter 19*, Pf growth 96h 0% and Pf growth 48h 0%.
`O=C(Nc1nc2ccccc2[nH]1)c1ccccc1O` gave CHX counter 37*, Pf growth 96h 3%, Pf growth 48h -10%[0.00184 µM] and Shiga toxin inh 97*.
`Cc1ccc(NC(=O)CSc2nc3ccccc3c(=O)n2CCCC(=O)N2CCCC2)cc1` gave CHX counter 3, Lassa entry inh inconclusive, Marburg entry inh 8.2µM*, Pf growth 96h -29%, Pf growth 48h inconclusive and Shiga toxin inh -13.
For O=C(Cn1c(=O)oc2cc(S(=O)(=O)N3CCCC3)ccc21)NCc1ccc(F)cc1 the results were CHX counter -5, Lassa entry inh -4%[46.1 µM], Marburg entry inh 19%[46.1 µM], Pf growth 96h 6.6µM* and Shiga toxin inh 4.
Screening Cn1cc(S(=O)(=O)N2CCCC2)cc1C(=O)NCc1ccccc1Cl returned CHX counter -2, Pf growth 96h -4%, Pf growth 48h -20% and Shiga toxin inh -7.
